Screening data deposited in PubChem BioAssay by National Center for Advancing Translational Sciences (NCATS).
Tb PGK inh: qHTS Assay to Find Inhibitors of Phosphoglycerate Kinase; PGK/GAPDH coupled, Kinase-Glo luminescence, 60 min; 0.043% of 380,000 active; Potency, µM (highest dose often 57.5 µM), for the others: top-dose activity change, negative = inhibition, actives largely listed as inhibitors; note: % is set by controls: 0 for no effect and ±100 for the full control effect; nearly all actives have a fitted effect of over 60% in size
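Recombinant glycosomal PGK reaction used 1,3-bisphosphoglycerate generated in-well by GAPDH (100nM final) in 100mM TEA pH 7.6, 5mM MgCl2, 0.01% Tween-20. After 60 minutes at room temperature, ATP was read by Kinase-Glo Plus luminescence end-point.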
ELG1 repair inh: qHTS screen for small molecules that inhibit ELG1-dependent DNA repair in human embryonic kidney (HEK293T) cells expressing luciferase-tagged ELG1. 2.3% of 330,000 active. HEK293T ELG1-luciferase reporter, luminescence, 16 h; DNA damage induced by 5-fluorouridine. Potency, µM (top dose mostly 46.1 µM), inactives show at the top dose activity change, negative = inhibition, usual class: inhibitors; note: % is set by controls: 0 for no effect and ±100 for the full control effect; nearly all actives have a fitted effect of over 55% in size
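HEK293T cells expressing luciferase-tagged ELG1 (2,000/well) received 5-Fluorouridine plus compound or DMSO for 16 hr at 37 °C. Luciferase was read by ONE-Glo luminescence after 30 min at room temperature.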
Rango-impB inh: qHTS Assay for Inhibitors of Rango (Ran-regulated importin-beta cargo) - Importin beta complex formation | 0.031% of 340,000 active | Potency, µM (titrated, usually from 92.2 µM), without a hit: at the top dose inhibition of complex formation | Rango CFP/YFP FRET sensor + importin beta, 45 min; calls by dose curve;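 note: 0% = DMSO wells and 100% = buffer wells lacking importin beta; nearly all actives have a fitted effect of over 15% in size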
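FRET biosensor (snurportin 1 IBB flanked by EYFP and cerulean), 50 nM, with compound 5 min, then 0.125 microM importin beta in PBS, 1 mM DTT, 0.02% Tween-20, 0.1% BSA. CFP/YFP ratio read after 45 min at room temperature; pre-read flags interference.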
Rango dissoc inh: qHTS Assay for Inhibitors of RanGTP induced Rango (Ran-regulated importin-beta cargo) - Importin beta complex dissociation. Snurportin-1 (Homo sapiens) + GTP-binding nuclear protein Ran (Homo sapiens) + Importin …. Biochemical FRET Rango-importin beta, RanGTP-induced dissociation. Potency, µM (titrated, usually from 46.1 µM), without a hit: at the top dose activity change, negative = inhibition. 0.071% of 340,000 active. AID 540253, 2011; calls by dose curve; note: % of control where 0% means no effect; nearly all actives have a fitted effect of over 45% in size
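Compounds sat 5 min at room temperature with 0.1 uM Rango biosensor plus 0.25 uM importin beta, then FRET pre-read. RanGTP-RCC1 (0.6 uM Ran, 2mM GTP, 0.2 uM RCC1) added for 45 min, and the CFP/YFP post-read measured blocked complex dissociation.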
Tb PFK block: qHTS Assay to Find Inhibitors of T. brucei phosphofructokinase; ATP-dependent 6-phosphofructokinase (Trypanosoma brucei brucei), O15648; T. brucei PFK, ADP-Glo luminescence; Potency, µM (doses to about 57.5 µM), for the others: at the top dose activity, negative = inhibition, actives largely listed as inhibitors; 0.17% of 330,000 active; AID 485367, 2010;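 note: 0% = uninhibited 1x PFK enzyme wells and -100% = no-enzyme wells; nearly all actives have a fitted effect of over 60% in size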
Target sequence (O15648 whole entry, looked up): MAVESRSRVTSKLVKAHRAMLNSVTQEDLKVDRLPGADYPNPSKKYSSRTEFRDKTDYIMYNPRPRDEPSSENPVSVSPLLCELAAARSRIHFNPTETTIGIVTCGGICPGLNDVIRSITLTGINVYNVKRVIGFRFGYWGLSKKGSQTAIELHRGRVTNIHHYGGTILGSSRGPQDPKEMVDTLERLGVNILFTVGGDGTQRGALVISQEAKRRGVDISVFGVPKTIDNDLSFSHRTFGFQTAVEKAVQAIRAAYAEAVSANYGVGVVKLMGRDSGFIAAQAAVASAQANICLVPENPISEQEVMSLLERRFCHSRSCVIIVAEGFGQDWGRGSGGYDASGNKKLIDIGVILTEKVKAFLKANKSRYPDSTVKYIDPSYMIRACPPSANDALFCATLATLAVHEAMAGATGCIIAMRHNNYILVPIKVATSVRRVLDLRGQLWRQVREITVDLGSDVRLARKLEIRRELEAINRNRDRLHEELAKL
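In TEA buffer at pH 8.0 with 5 mM MgCl2, enzyme (1.25 nM) converted F6P (0.5 mM) and ATP (0.1 mM) for 45 min at room temperature. ADP product was read by luciferase luminescence.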
PKM2 act: qHTS Assay for Activators of Human Muscle isoform 2 Pyruvate Kinase; Pyruvate kinase PKM (Homo sapiens), P14618; purified PKM2, Kinase-Glo ATP luminescence, activation; response scale: 0% is enzyme alone, no compound; Potency, µM (top dose mostly 57.5 µM), for the others: at the top dose activation, usual class: activators; 0.34% of 260,000 active; AID 1631, 2009; note: % is set by controls: 0 for no effect and ±100 for the full control effect; nearly all actives have a fitted effect of over 55% in size
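Kinase-Glo luminescence reports ATP generated from ADP (0.1 mM) and PEP (0.5 mM) by purified hPK-M2 after 1 h at room temperature, pH 7.2 imidazole buffer; intermediate enzyme activity allows detecting inhibitors and activators.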
The depositor's hits bear a star. Sampled rows, rich in hits. Any-hit rate of the full collection: about 2.4%. Unless noted, calls come from the whole dose curve; as a rule, active = well fitted curve in the direction sought with a large enough effect; inconclusive = small, poorly fitted or top-dose-only effect, or another doubt; inactive = no such curve, though single readings can be large; an effect the other way counts as inactive or inconclusive. Potency is the fitted concentration of half-maximal effect.

What do the screens show for `Cc1ccc(C(c2c(C)n(C)n(-c3ccccc3)c2=O)c2c(C)n(C)n(-c3ccccc3)c2=O)s1`?
Tb PGK inh: -3.2%; ELG1 repair inh: 23.1µM*; Rango-impB inh: 0.6%; Rango dissoc inh: 28.9%; Tb PFK block: -23.1%; PKM2 act: 1.4%

Results for O=C(Nc1cccc(-c2cnc3ccccc3n2)c1)C1CC(=O)N(c2ccccc2)C1 (stereo not given) ?
Tb PGK inh: -2.0%; ELG1 repair inh: inconclusive; Rango-impB inh: -1.6%; Rango dissoc inh: 0.7%; Tb PFK block: -2.6%; PKM2 act: 0.0%

How did CC1CN(C(=O)/C=C/c2ccc3c(c2)OCO3)CC(C)O1 (stereo not given) do in these assays?
Tb PGK inh: -9.6%; ELG1 repair inh: 7.7%; Rango-impB inh: inconclusive; Rango dissoc inh: -0.3%; Tb PFK block: -7.9%; PKM2 act: 10.9%

How did Cc1ccc(N2C(=O)CS(=O)(=O)C23C(=O)N(Cc2ccccc2C)c2ccccc23)cc1Cl (stereo not given) do in these assays?
Tb PGK inh: 1.2%

Results for O=C(c1ccc(NS(=O)(=O)c2cccc3cccnc23)cc1)N1CCOCC1 ?
Tb PGK inh: -1.6%; Rango-impB inh: 2.2%; Rango dissoc inh: 24.8%

What do the screens show for `Cc1ccc(C)c(OCCn2c(=O)c3c(ncn3C3CCCC3)n(Cc3ccccc3)c2=O)c1`?
Tb PGK inh: 7.6%; ELG1 repair inh: 20.6µM*; Rango-impB inh: -4.1%; Rango dissoc inh: 5.4%; Tb PFK block: -0.4%; PKM2 act: -0.4%

What do the screens show for `COc1ccc(CNC(=O)C2CCCN(S(=O)(=O)c3cccc4nsnc34)C2)cc1` (stereo not given)?
Tb PGK inh: 1.9%; ELG1 repair inh: -1.9%; Rango-impB inh: -0.4%; Rango dissoc inh: -9.7%; Tb PFK block: -0.7%; PKM2 act: -3.6%

Results for COc1ccc2cc(-c3cc(C(=O)OCC(=O)Nc4c(C)n(C)n(-c5ccccc5)c4=O)c4ccccc4n3)ccc2c1 ?
Tb PGK inh: -1.3%; ELG1 repair inh: inconclusive; Rango-impB inh: 5.8%; Rango dissoc inh: -19.4%; Tb PFK block: 0.5%; PKM2 act: 4.8%

How did C#Cc1ccc([C@H]2C=C(C(=O)N3CCN(Cc4ccc5c(c4)OCO5)CC3)O[C@@H](OCC)[C@@H]2CCCO)cc1 do in these assays?
Tb PGK inh: 9.1%; ELG1 repair inh: 18.3µM*; Rango-impB inh: 0.8%; Rango dissoc inh: 11.3%; Tb PFK block: 0.7%; PKM2 act: -3.0%

What do the screens show for `Cc1cccc(N2CCN(C(=O)C3CCN(S(=O)(=O)c4c(C)noc4C)CC3)CC2)c1C`?
Tb PGK inh: -0.7%; ELG1 repair inh: 13µM*; Rango-impB inh: -0.7%; Rango dissoc inh: -23.7%; Tb PFK block: -9.8%

What do the screens show for `CCc1ccc(N2CC(C(=O)Nc3ccc(C)c(S(=O)(=O)N4CCOCC4)c3)CC2=O)cc1` (stereo not given)?
Tb PGK inh: -0.4%; ELG1 repair inh: 20.6µM*; Rango-impB inh: 6.0%; Rango dissoc inh: -3.4%; Tb PFK block: -7.0%; PKM2 act: -12.6%

Results for O=C(CSc1n[nH]c(-c2ccccn2)n1)Nc1cccc(Cl)c1 ?
Tb PGK inh: 2.5%; ELG1 repair inh: 25.9µM*; Rango-impB inh: 0.8%; Rango dissoc inh: -10.9%; Tb PFK block: 1.4%; PKM2 act: 13.1%

Results for O=C(COC(=O)c1c2c(nc3ccccc13)/C(=C\c1ccco1)CC2)NC1CCCC1 ?
Tb PGK inh: -17.7%; Rango-impB inh: inconclusive; Rango dissoc inh: inconclusive

How did O=C(CCC1CCN(Cc2nccs2)CC1)Nc1ccccc1 do in these assays?
Tb PGK inh: -8.6%

What do the screens show for `C=CCn1c(SCC(=O)Nc2cccc3ccccc23)nnc1-c1cnccn1`?
Tb PGK inh: -4.6%; ELG1 repair inh: inconclusive; Rango-impB inh: 4.0%; Rango dissoc inh: -4.8%; Tb PFK block: 0.9%; PKM2 act: -0.8%

Results for CCN(CC)CCNC(=O)C(=O)NCC(c1ccc2c(c1)OCO2)N1CCOCC1 (stereo not given) ?
Tb PGK inh: 10.7%

How did COc1cc(NC(=O)c2cc([N+](=O)[O-])ccc2NC(=O)CN2CCN(c3ccccn3)CC2)cc(OC)c1 do in these assays?
Tb PGK inh: -7.8%; ELG1 repair inh: inconclusive; Rango-impB inh: 2.7%; Rango dissoc inh: 4.3%; Tb PFK block: -6.0%; PKM2 act: 1.0%

Results for Cc1cc(NC(=O)c2c(F)cccc2F)n(-c2nc3ccccc3[nH]2)n1 ?
Tb PGK inh: -1.5%; ELG1 repair inh: inconclusive; Rango-impB inh: 3.4%; Rango dissoc inh: 0.1%; Tb PFK block: 4.4%; PKM2 act: -2.2%

Results for CCC1=C2CC[C@H]3C(=O)N(CC)C(=O)[C@H]3[C@H]2[C@@]2(C)C(=O)N(CC(=O)OC)C(=O)N2C1=O ?
PKM2 act: 9.9%

What do the screens show for `O=C(O)c1ccccc1/C=N/NC(=O)c1cc(-c2ccco2)nc2ccccc12`?
Tb PGK inh: inconclusive; ELG1 repair inh: -0.2%; Rango-impB inh: -2.7%; Rango dissoc inh: -11.8%; Tb PFK block: -21.6%; PKM2 act: 25.1µM*

What do the screens show for `O=C(c1cnn(-c2cccc(F)c2)c1-n1cccc1)N1CCN(c2ccccc2F)CC1`?
Tb PGK inh: -1.6%

Results for COc1ccc(-c2csc3ncnc(N4CCN(c5ccccc5[N+](=O)[O-])CC4)c23)cc1 ?
Tb PGK inh: -8.1%; ELG1 repair inh: 5.17µM*; Rango-impB inh: 4.5%; Rango dissoc inh: 1.1%; Tb PFK block: 3.2%; PKM2 act: -4.4%

Results for CC1(C)Cc2c(sc3[nH]c(=S)n(Cc4ccco4)c(=O)c23)CO1 ?
Tb PGK inh: -5.5%; ELG1 repair inh: -0.1%; Rango-impB inh: -0.3%; Rango dissoc inh: 6.2%; Tb PFK block: 0.9%; PKM2 act: 22.3%

Results for Cc1sc2ncnc(N3CCN(C(=O)c4ccco4)CC3)c2c1C ?
Tb PGK inh: -8.5%; ELG1 repair inh: 11.6µM*; Rango-impB inh: 7.1%; Rango dissoc inh: -13.1%; Tb PFK block: -17.1%; PKM2 act: -8.0%

How did Cc1cc(-c2csc(NC(=O)c3ccc(=O)[nH]c3)n2)c(C)n1Cc1ccco1 do in these assays?
Tb PGK inh: inactive; ELG1 repair inh: 1.1%; Rango-impB inh: -0.3%; Rango dissoc inh: -4.3%; Tb PFK block: -7.6%; PKM2 act: 10µM*
